Results published in PubChem BioAssay (NCATS).
Results filed as inconclusive are left out. Values without a mark were called inactive. Calls of active or inactive are those of the source. Calls follow the shape of the dose curve; as a rule, active = well fitted cell-killing curve with a large enough effect; inconclusive = small, poorly fitted or top-dose-only effect, or effect the other way; inactive = flat fitted curve, though single readings scatter.

Experiment: qHTS assay for cell viability of the p53RE-bla HCT-116 cell line (AID 743292); also: nearly all actives have a fitted effect of over 55% in size
Details: p53RE-bla HCT-116 viability, ATP luminescence, 16 h; series mostly up to 95 µM; activity change, negative = cytotoxicity: at the top concentration
Text: U.S. Tox21 Program National Center for Advancing Translational Sciences [NCATS] NIH Chemical Genomics Center [NCGC] U.S. Environmental Protection Agency [EPA] National Institutes of Environmental Health Sciences [NIEHS] National Toxicology Program [NTP] U.S. Food and Drug Administration [FDA] Tox21 Assay Overview: The CellTiter-Glo Luminescent Cell Viability Assay (Promega, Madison, WI) is a homogeneous method to determine the number of viable cells in culture based on quantitation of the ATP present, which signals the presence of metabolically active cells. This cell viability assay was used to screen environmental chemicals in the CellSensor p53RE-bla HCT-116 cell line (Invitrogen).
Tox21 Assay Protocol Summary: Cell viability after compound treatment was measured using a luciferase-coupled ATP quantitation assay (CellTiter-Glo viability assay, Promega, Madison, WI) in CellSensor p53RE-bla HCT-116 cell line (Invitrogen). Total intracellular ATP content corresponds to the number of metabolically competent cells after compound treatment. The cells were dispensed at 4,000 cells/5 uL/well in 1,536-well white/solid bottom assay plates using a Flying Reagent Dispenser (Aurora Discovery, San Diego, CA). The cells were incubated for 5 h at 37 C, followed by the addition of 23 nL of compounds dissolved in DMSO, positive controls or DMSO only using a pintool work station (Kalypsys, San Diego, CA). The assay plates were incubated for 16 h at 37 C, followed by the addition of 5 uL/well of CellTiter-Glo reagent. After 30 min incubation at room temperature, the luminescence intensity of the plates was measured using a ViewLux plate reader (PerkinElmer, Shelton, CT).
% is scaled to controls: 0 for no effect and ±100 for the full control effect; potency is read from the fitted curve at half-maximal effect.

SMILES | Potency | activity change, negative = cytotoxicity [%]
CCN(CC)CCOc1ccc(/C(=C(\Cl)c2ccccc2)c2ccccc2)cc1 | 70.8 µM (active) | 
CC(C)(C)c1ccc(O)c(O)c1 | inactive | 
Oc1ccccc1 | inactive | 
O=C(NO)c1ccccc1 |  | -4.87
c1ccc2occc2c1 | inactive | 
COC(=O)c1c(Cl)c(Cl)c(C(=O)OC)c(Cl)c1Cl |  | 0.599
O=C(Oc1ccccc1)c1ccccc1O | inactive | 
Nc1c2ccccc2nc2ccccc12 |  | 5.1
Cc1cc(C(C)(C)C)c(O)c(C(C)(C)C)c1 | inactive | 
C1=CC2C3C=CC(C3)C2C1 (centres undefined) |  | 9.34
CC(C)C(C)(C)C(C)(C)C(C)(C)S | inactive | 
CC(=O)OC/C=C(C)/C=C/C=C(C)/C=C/C1=C(C)CCCC1(C)C | inactive | 
CCCCCCCCCCCC[N+](C)(C)Cc1ccccc1 |  | -16.8
Cc1ccc(O)cc1 |  | 6.03
O=C(Nc1ccc(Cl)cc1)Nc1ccc(Cl)c(Cl)c1 |  | -13.5
CCCCCCCCCCCCCCCC[n+]1ccccc1 |  | -13
OCCOCCN1CCN(C(c2ccccc2)c2ccc(Cl)cc2)CC1 (centres undefined) |  | -2.09
O=C(Oc1ccccc1)c1cccc(C(=O)Oc2ccccc2)c1 |  | 3.13
Brc1ccccc1-c1ccccc1 |  | -15.3
CCCCC(CC)COC(=O)c1ccccc1C(=O)O (centres undefined) | inactive | 
CC(C)(c1ccc(O)cc1)c1ccc(O)cc1 | inactive | 
Nc1cccc2c(N)cccc12 | inactive | 
CCCC(=O)c1cc(O)c(O)cc1O |  | -28.6
O=C(c1ccccc1)c1ccccc1 | inactive | 
Nc1ccc(O)cc1 |  | -7.63
OCc1c[nH]c2ccccc12 |  | -0.854
COc1cc(C=O)ccc1O | inactive | 
CN1C(=O)c2ccccc2C1=O |  | 5.43
Cc1ncc(CO)c(CO)c1O |  | -4.13
